This is part of a sample that, as a whole, favours compounds with a hit. Of some 79,000 tested, about 15% had one in any assay. Active and inactive are the calls of the source. Rule as the data show it: active = growth inhibition above about 70%; inactive = the rest.
Columns and labels:
[1] = NCI Yeast Anticancer Drug Screen. Data for the mlh1 strain (AID 171);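 also: 0% = growth of vehicle-treated control cultures of the same strain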; conditions: S. cerevisiae mlh1 strain growth inhibition, active compounds read high
Summary of the method: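 A yeast strain with a defined genetic lesion serves as the test organism. Cultures receive compound or vehicle, and growth is measured.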

[2] = NCI Yeast Anticancer Drug Screen. Data for the sgs1 strain (AID 173);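 also: 0% = growth of vehicle-only control cultures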; conditions: S. cerevisiae sgs1 mutant, active compounds read high
Summary of the method: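 A genetically defined yeast mutant is incubated with the test compound, and its growth is compared to that of the same strain given vehicle.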

[3] = NCI Yeast Anticancer Drug Screen. Data for the mlh1 rad18 strain (AID 175); conditions: S. cerevisiae mlh1 rad18 strain growth inhibition, active compounds read high
Summary of the method: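 Steps: expose repair-defective yeast to compound; measure growth; express inhibition against vehicle-treated controls.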

[4] = NCI Yeast Anticancer Drug Screen. Data for the rad18 strain (AID 177); conditions: S. cerevisiae rad18 mutant growth inhibition, active compounds read high
Summary of the method: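 Measured value is growth inhibition of a yeast strain bearing a DNA repair alteration, referenced to vehicle-treated cells.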

[5] = NCI Yeast Anticancer Drug Screen. Data for the wt1 strain (AID 149);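 also: 0% = growth of vehicle-treated wt1 cultures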; conditions: S. cerevisiae wt1 strain (SPY 50644) growth inhibition, active compounds read high
Summary of the method: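 The wt1 strain was treated with compounds, and growth was compared with vehicle-treated cultures to give inhibition.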

[6] = NCI Yeast Anticancer Drug Screen. Data for the rad50EPP+ strain (AID 151);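 also: 0% = growth of vehicle-treated control cultures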; conditions: S. cerevisiae rad50 mutant strain, active compounds read high
Summary of the method: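 Read-out is yeast growth inhibition relative to vehicle; cells used were the rad50EPP+ strain.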

[7] = NCI Yeast Anticancer Drug Screen. Data for the mgt1 strain (AID 153); conditions: S. cerevisiae mgt1 mutant growth inhibition, active compounds read high
Summary of the method: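 Measured: inhibition of mgt1 yeast growth by compound, normalized to vehicle-treated cultures.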

[8] = NCI Yeast Anticancer Drug Screen. Data for the rad50 strain (AID 155);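 also: 0% = growth of vehicle-only cultures of the same strain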; conditions: S. cerevisiae rad50 strain growth inhibition, active compounds read high
Summary of the method: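 Cells are treated with compound, grown, and their growth is then scored against vehicle-only cultures of the same repair-deficient yeast strain.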

[9] = NCI Yeast Anticancer Drug Screen. Data for the mec2-1 strain (AID 157); conditions: S. cerevisiae mec2-1 strain, active compounds read high
Summary of the method: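 Using mec2-1 yeast: add compound, measure growth, express inhibition versus vehicle-treated cultures.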

[10] = NCI Yeast Anticancer Drug Screen. Data for the rad14 strain (AID 159);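 also: 0% = growth of vehicle-treated control cultures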; conditions: S. cerevisiae rad14 strain growth inhibition, active compounds read high
Summary of the method: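 Readout: yeast growth inhibition, referenced to vehicle-only cultures. Strain bears a defined alteration in DNA damage repair.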

[11] = NCI Yeast Anticancer Drug Screen. Data for the sgs1 mgt1 strain (AID 161);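 also: 0% = growth of cultures given vehicle only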; conditions: S. cerevisiae sgs1 mgt1 strain, active compounds read high
Summary of the method: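 This yeast growth screen uses a strain with defined DNA-repair lesions; compound-treated growth is compared with vehicle-treated growth.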

[12] = NCI Yeast Anticancer Drug Screen. Data for the CLN2oe strain (AID 163);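 also: 0% = growth of vehicle-only control cultures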; conditions: S. cerevisiae CLN2oe strain, active compounds read high
Summary of the method: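 Whole-cell yeast growth assay. A strain engineered for altered cell-cycle control received compound, and inhibition relative to vehicle-treated cultures was recorded.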

[13] = NCI Yeast Anticancer Drug Screen. Data for the cln2 rad14 strain (AID 165);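 also: 0% = growth equal to vehicle treated cultures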; conditions: S. cerevisiae cln2 rad14 strain, active compounds read high
Summary of the method: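 Yeast strain cln2 rad14, bearing defects in cell cycle control and DNA repair, serves as the test system; values reflect growth inhibition compared with vehicle.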

[14] = NCI Yeast Anticancer Drug Screen. Data for the bub3 strain (AID 167); conditions: S. cerevisiae bub3 mutant strain, active compounds read high
Summary of the method: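 Part of a panel of yeast mutants defective in DNA damage repair or cell cycle regulation. Each strain is grown with compound, and inhibition is calculated relative to solvent-treated cultures.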

[15] = NCI Yeast Anticancer Drug Screen. Data for the wt2 strain (AID 169);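 also: 0% = growth of vehicle-treated yeast cultures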; conditions: S. cerevisiae wt2 strain growth inhibition, active compounds read high
Summary of the method: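 Treated yeast vs. vehicle-treated yeast: growth inhibition determined.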

[16] = at 5.0 µM (retest, dose inferred, filed as 0.5)
[17] = at 50.0 µM (retest, dose inferred, filed as 5.0)

Measured: growth inhibition

CN(Cc1cccc2ccccc12)Cc1cccc2ccccc12
inactive: [1]; at 1.2 µM 4% | [1]; at 3.7 µM 2% | [1]; at 11.0 µM -2% | [1]; at 33.0 µM -10% | [1]; at 100.0 µM 13% | [2]; at 1.2 µM 2% | [2]; at 3.7 µM 2% | [2]; at 11.0 µM 2% | [2]; at 33.0 µM 19% | [2]; at 100.0 µM 24% | [3]; [16] -10% | [3]; [17] 41% | [3]; at 50.0 µM 57.8% | [4]; at 1.2 µM 9% | [4]; at 3.7 µM 6% | [4]; at 11.0 µM -20% | [4]; at 33.0 µM 11% | [4]; at 100.0 µM 6%

CC[N+]1(C)CCC(O)(/C=C/c2ccc(Cl)c(Cl)c2)C(C(=O)/C=C/c2ccc(Cl)c(Cl)c2)C1 (centres undefined)
active: [5]; at 11.0 µM 99% | [5]; at 33.0 µM 99% | [5]; at 100.0 µM 98% | [6]; at 3.7 µM 85% | [6]; at 11.0 µM 99% | [6]; at 33.0 µM 99% | [6]; at 100.0 µM 99% | [7]; at 3.7 µM 72% | [7]; at 11.0 µM 99% | [7]; at 33.0 µM 99% | [7]; at 100.0 µM 99% | [8]; [16] 85% | [8]; at 11.0 µM 99% | [8]; at 33.0 µM 99% | [8]; [17] 98% | [8]; at 50.0 µM 99.5% | [8]; at 100.0 µM 98% | [9]; at 3.7 µM 88% | [9]; [16] 86% | [9]; at 11.0 µM 99% | [9]; at 33.0 µM 99% | [9]; [17] 99% | [9]; at 50.0 µM 99.3% | [9]; at 100.0 µM 99% | [10]; at 11.0 µM 99% | [10]; at 33.0 µM 99% | [10]; at 100.0 µM 99% | [11]; [16] 88% | [11]; [17] 98% | [11]; at 50.0 µM 99.5% | [12]; at 11.0 µM 99% | [12]; at 33.0 µM 98% | [12]; at 100.0 µM 99% | [13]; [17] 99% | [13]; at 50.0 µM 99% | [14]; [16] 90% | [14]; at 11.0 µM 98% | [14]; at 33.0 µM 99% | [14]; [17] 99% | [14]; at 50.0 µM 99.1% | [14]; at 100.0 µM 96% | [15]; at 11.0 µM 99% | [15]; at 33.0 µM 99% | [15]; at 100.0 µM 99% | [2]; at 3.7 µM 71% | [2]; at 11.0 µM 99% | [2]; at 33.0 µM 99% | [2]; at 100.0 µM 98% | [3]; [16] 82% | [3]; [17] 99% | [3]; at 50.0 µM 99.2%
inactive: [5]; at 1.2 µM -29% | [5]; at 3.7 µM 30% | [6]; at 1.2 µM 12% | [7]; at 1.2 µM 7% | [8]; at 1.2 µM 7% | [8]; at 3.7 µM 52% | [9]; at 1.2 µM 36% | [10]; at 1.2 µM 6% | [10]; at 3.7 µM 39% | [12]; at 1.2 µM -8% | [12]; at 3.7 µM 15% | [13]; [16] 46% | [14]; at 1.2 µM 0% | [14]; at 3.7 µM 20% | [15]; at 1.2 µM -4% | [15]; at 3.7 µM 29% | [2]; at 1.2 µM 15%

Cc1cnccc1N=Nc1ccc(N(C)C)cc1
inactive: [5]; at 1.2 µM -5% | [5]; at 3.7 µM -6% | [5]; at 11.0 µM -8% | [5]; at 33.0 µM 1% | [5]; at 100.0 µM 1% | [6]; at 1.2 µM 2% | [6]; at 3.7 µM 3% | [6]; at 11.0 µM 7% | [6]; at 33.0 µM 43% | [7]; at 1.2 µM 2% | [7]; at 3.7 µM -2% | [7]; at 11.0 µM 2% | [7]; at 33.0 µM 31% | [7]; at 100.0 µM 41% | [8]; at 1.2 µM -4% | [8]; at 3.7 µM -4% | [8]; [16] -109% | [8]; at 11.0 µM 13% | [8]; at 33.0 µM 27% | [8]; [17] -2% | [8]; at 100.0 µM 37% | [9]; at 1.2 µM -3% | [9]; at 3.7 µM 1% | [9]; [16] -42% | [9]; at 11.0 µM -21% | [9]; at 33.0 µM -4% | [9]; [17] -34% | [9]; at 50.0 µM 30.9% | [9]; at 100.0 µM 3% | [10]; at 1.2 µM -3% | [10]; at 3.7 µM -5% | [10]; at 11.0 µM 12% | [10]; at 33.0 µM 39% | [10]; at 100.0 µM 51% | [11]; [16] -23% | [11]; [17] 46% | [11]; at 50.0 µM 65.8% | [12]; at 1.2 µM 3% | [12]; at 3.7 µM 8% | [12]; at 11.0 µM 15% | [12]; at 33.0 µM 30% | [12]; at 100.0 µM 30% | [13]; [16] -43% | [13]; [17] -19% | [13]; at 50.0 µM 34% | [14]; at 1.2 µM 8% | [14]; at 3.7 µM 10% | [14]; [16] -33% | [14]; at 11.0 µM 14% | [14]; at 33.0 µM 32% | [14]; [17] 69% | [15]; at 1.2 µM 0% | [15]; at 3.7 µM -1% | [15]; at 11.0 µM 2% | [15]; at 33.0 µM 13% | [15]; at 100.0 µM 4% | [1]; at 1.2 µM -1% | [1]; at 3.7 µM 1% | [1]; at 11.0 µM 0% | [1]; at 33.0 µM 24% | [1]; at 100.0 µM 31% | [2]; at 1.2 µM 2% | [2]; at 3.7 µM 3% | [2]; at 11.0 µM 32% | [2]; at 33.0 µM 52% | [2]; at 100.0 µM 49% | [3]; [16] -95% | [3]; [17] -7% | [3]; at 50.0 µM 36.1% | [4]; at 1.2 µM -4% | [4]; at 3.7 µM -4% | [4]; at 11.0 µM 9% | [4]; at 33.0 µM 25% | [4]; at 100.0 µM 30%
active: [6]; at 100.0 µM 90% | [8]; at 50.0 µM 81.8% | [14]; at 50.0 µM 89% | [14]; at 100.0 µM 79%

Reference: PubChem BioAssay (NCI)
